# Laboratory results as given in the supplement of paper PMC8007513.
# Structures can show the parent of a compound that is named as a salt. ± gives the standard error. Screen size: about 1,300 compounds; about 130 (10%) showed an effect of 50% or more. This excerpt belongs to a sample that is enriched for strong results.
# System: Trichoderma virens ATCC 9645
# Assay: growth yield (OD600) with compound + IPBC relative to untreated control; higher = less growth inhibition
# Conditions: compound concentration: 100 uM, IPBC concentration: 200 ng/ml
# Method in brief: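 Plates were read for OD600 at 40 h and 72 h after Trichoderma virens ATCC 9645 spores (15,000 spores ml^−1 in potato dextrose broth) were grown at 30 °C with library compounds at 100 μM final, with or without a biocide at 200 ng ml^−1. Growth is stated relative to the control with neither agent, as the mean of duplicate screens.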
Compound,growth yield (40 h) [%],growth yield (72 h) [%]
OCCN(CCO)c1nc(N2CCCCC2)c2nc(N(CCO)CCO)nc(N3CCCCC3)c2n1 [Dipyridamole] + CCCCNC(=O)OCC#CI [3-iodo-2-propynyl butylcarbamate (IPBC)],44.5 ± 1.6,57.37 ± 0.52
O=C1Nc2ccc(Cl)cc2[C@@](C#CC2CC2)(C(F)(F)F)O1 [Efavirenz] + CCCCNC(=O)OCC#CI [3-iodo-2-propynyl butylcarbamate (IPBC)],39.4 ± 2.9,73.1 ± 8.1
c1ccc2c(c1)Nc1ccccc1S2 [Phenothiazine] + CCCCNC(=O)OCC#CI [3-iodo-2-propynyl butylcarbamate (IPBC)],34.8 ± 2.7,51.3 ± 1.6
CN[C@H](CC(C)C)C(=O)N[C@H]1C(=O)N[C@@H](CC(N)=O)C(=O)N[C@H]2C(=O)N[C@H]3C(=O)N[C@H](C(=O)N[C@H](C(=O)O)c4cc(O)cc(O)c4-c4cc3ccc4O)[C@H](O)c3ccc(c(Cl)c3)Oc3cc2cc(c3O[C@@H]2O[C@H](CO)[C@@H](O)[C@H](O)[C@H]2O[C@H]2C[C@](C)(N)[C@H](O)[C@H](C)O2)Oc2ccc(cc2Cl)[C@H]1O [Vancomycin hydrochloride] + CCCCNC(=O)OCC#CI [3-iodo-2-propynyl butylcarbamate (IPBC)],84.2 ± 0.95,98.27 ± 0.52
N[C@@H]1C[C@H]1c1ccccc1 [Tranylcypromine hydrochloride] + CCCCNC(=O)OCC#CI [3-iodo-2-propynyl butylcarbamate (IPBC)],99.6 ± 1.8,104 ± 3.7
COc1ccc2cc([C@@H](C)C(=O)O)ccc2c1 [(R) -Naproxen sodium salt] + CCCCNC(=O)OCC#CI [3-iodo-2-propynyl butylcarbamate (IPBC)],67.7 ± 2.2,81.5 ± 3.5
CC[C@H]1OC(=O)[C@H](C)[C@@H](O[C@H]2C[C@@](C)(OC)[C@@H](O)[C@H](C)O2)[C@H](C)[C@@H](O[C@@H]2O[C@H](C)C[C@H](N(C)C)[C@H]2O)[C@](C)(O)C[C@@H](C)[C@@H]2N[C@@H](COCCOC)O[C@H]([C@H]2C)[C@]1(C)O [Dirithromycin] + CCCCNC(=O)OCC#CI [3-iodo-2-propynyl butylcarbamate (IPBC)],89 ± 9.5,94.9 ± 6.4
N=C(N)N1CCc2ccccc2C1 [Debrisoquin sulfate] + CCCCNC(=O)OCC#CI [3-iodo-2-propynyl butylcarbamate (IPBC)],92.3 ± 15,96.9 ± 8
CC(C)(C#N)c1cc(Cn2cncn2)cc(C(C)(C)C#N)c1 [Anastrozole] + CCCCNC(=O)OCC#CI [3-iodo-2-propynyl butylcarbamate (IPBC)],105 ± 3.8,98.9 ± 2.2
C/C(=C\C(=O)OCCCCCCCCC(=O)O)C[C@@H]1OC[C@H](C[C@@H]2O[C@H]2[C@@H](C)[C@H](C)O)[C@@H](O)[C@H]1O [Mupirocin] + CCCCNC(=O)OCC#CI [3-iodo-2-propynyl butylcarbamate (IPBC)],6.51 ± 1.4,43.4 ± 5.7
O=C(NCC(O)CO)c1c(I)c(C(=O)NCC(O)CO)c(I)c(N(CCO)C(=O)CO)c1I (stereo unspecified) [Ioversol] + CCCCNC(=O)OCC#CI [3-iodo-2-propynyl butylcarbamate (IPBC)],103 ± 18,98 ± 13
NS(=O)(=O)c1cc(C(=O)O)cc(N2CCCC2)c1Oc1ccccc1 [Piretanide] + CCCCNC(=O)OCC#CI [3-iodo-2-propynyl butylcarbamate (IPBC)],98.3 ± 13,101 ± 6.5
COc1ccc2cc([C@H](C)C(=O)O)ccc2c1 [(S)-Naproxen] + CCCCNC(=O)OCC#CI [3-iodo-2-propynyl butylcarbamate (IPBC)],61.3 ± 1.9,78.6 ± 1.1
COc1ccc(C(=O)N2CCCC2=O)cc1 [Aniracetam] + CCCCNC(=O)OCC#CI [3-iodo-2-propynyl butylcarbamate (IPBC)],83.7 ± 4.3,87.3 ± 3.1
COc1ccc(OC)c(C(O)C(C)N)c1 (stereo unspecified) [Methoxamine hydrochloride] + CCCCNC(=O)OCC#CI [3-iodo-2-propynyl butylcarbamate (IPBC)],87.4 ± 7.3,92.4 ± 5.3
Cc1cccc(C)c1OCC(=O)N[C@@H](Cc1ccccc1)[C@@H](O)C[C@H](Cc1ccccc1)NC(=O)[C@H](C(C)C)N1CCCNC1=O [Lopinavir] + CCCCNC(=O)OCC#CI [3-iodo-2-propynyl butylcarbamate (IPBC)],108 ± 5.4,111 ± 5.1
C#C[C@]1(O)CC[C@H]2[C@@H]3CCC4=CC(=O)CC[C@@H]4[C@H]3CC[C@@]21C [Norethindrone] + CCCCNC(=O)OCC#CI [3-iodo-2-propynyl butylcarbamate (IPBC)],55.1 ± 1.4,83.06 ± 0.63
O=C1CCc2ccc(OCCCCN3CCN(c4cccc(Cl)c4Cl)CC3)cc2N1 [Aripiprazole] + CCCCNC(=O)OCC#CI [3-iodo-2-propynyl butylcarbamate (IPBC)],81.8 ± 2.1,94.2 ± 1.5
COc1ccc2cc(CCC(C)=O)ccc2c1 [Nabumetone] + CCCCNC(=O)OCC#CI [3-iodo-2-propynyl butylcarbamate (IPBC)],39.7 ± 1.6,67.1 ± 1.5
N=C(N)NS(=O)(=O)c1ccc(N)cc1 [Sulfaguanidine] + CCCCNC(=O)OCC#CI [3-iodo-2-propynyl butylcarbamate (IPBC)],89.6 ± 2.5,92.4 ± 2.6
CN(C)c1ccc(O)c2c1C[C@H]1C[C@H]3[C@H](N(C)C)C(O)=C(C(N)=O)C(=O)[C@@]3(O)C(O)=C1C2=O [Minocycline hydrochloride] + CCCCNC(=O)OCC#CI [3-iodo-2-propynyl butylcarbamate (IPBC)],58.1 ± 2.2,84.6 ± 4.7
CCCCCCC[N+](CC)(CC)CCCCc1ccc(Cl)cc1 [Clofilium tosylate] + CCCCNC(=O)OCC#CI [3-iodo-2-propynyl butylcarbamate (IPBC)],13.5 ± 5.9,74.46 ± 0.42
CC(=O)Oc1ccc(C(c2ccc(OC(C)=O)cc2)c2ccccn2)cc1 [Bisacodyl] + CCCCNC(=O)OCC#CI [3-iodo-2-propynyl butylcarbamate (IPBC)],76.2 ± 2.2,86.8 ± 2.1
